For five molecules, z-score and composite z-score results are on record in PubChem BioAssay.

Experiment [1] in a line: A549 cell viability effects, profiling panel, calcein-AM fluorescence, 48 h, basal (AID 1162). Note: test concentration not given here. The settings on record: higher = more signal.
A short description of experiment [2]: adipocyte viability effects, profiling panel, cell-based, 3T3-L1 adipocytes, calcein-AM fluorescence, 48 h, basal (AID 1163). Note: test concentration not given here. The settings on record: 3T3-L1 adipocytes viability, higher = more signal.
Experiment [3] can be described thus: HepG2 cell viability effects, profiling panel, calcein-AM fluorescence, 48 h, basal (AID 1164). Note: test concentration not given here. The note with it: higher = more signal.
A short description of experiment [4]: MM1S cell viability effects, profiling panel, calcein-AM fluorescence, 48 h, basal (AID 1165).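 Note: viability of MM1S multiple myeloma cells under basal unstimulated conditions; test concentration not given here.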 The note with it: higher = more signal.
Experiment [5] is described as follows: basal RPMI8226 viability, no added stimulus, profiling panel, cell-based, calcein-AM fluorescence, 48 h, PK04 Diversity Set (AID 1166).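 Note: cells grown under basal conditions without added stimulus; test concentration not given here.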 The note with it: RPMI8226 myeloma viability, higher = more signal.
Experiment [6] in a line: basal HepG2 mitochondrial membrane potential changes, profiling panel, cell-based, JC-1 fluorescence, 24 h, 100 nL compound (AID 1167). Note: test concentration not given here. The settings on record: higher = more signal.
The nature of experiment [7]: basal 3T3-L1 adipocyte mitochondrial potential changes, profiling panel, cell-based, JC-1 fluorescence, 3T3-L1 adipocytes, 24 h, 100 nL compound (AID 1168). Note: test concentration not given here. The note with it: JC-1 mitochondrial fluorescence, higher = more signal, called active from +8 up or from −8 down.
Experiment [8] can be described thus: basal RPMI8226 mitochondrial membrane potential changes, profiling panel, cell-based, JC-1 fluorescence, 24 h, 100 nL compound (AID 1169). Note: test concentration not given here. The settings on record: RPMI8226 myeloma, JC-1 mitochondrial potential fluorescence, higher = more signal.
Experiment [9] in a line: basal MM1S mitochondrial membrane potential changes, profiling panel, cell-based, JC-1 fluorescence, 24 h, 100 nL compound (AID 1170). Note: test concentration not given here. The note with it: higher = more signal.
Experiment [10] is described as follows: A549 lung cancer cell viability effects, profiling panel, resazurin fluorescence, 24 h, PK04 Diversity Set (AID 1171). Note: test concentration not given here. The settings on record: higher = more signal, called active from +8 up or from −8 down. For orientation: Alamar Blue is a resazurin reagent that responds to reducing activity.
The nature of experiment [11]: HepG2 liver cancer cell viability effects, profiling panel, resazurin fluorescence, 24 h, PK04 Diversity Set (AID 1172). Note: test concentration not given here. The note with it: higher = more signal.
A short description of experiment [12]: basal S. cerevisiae growth modulation, no modifier, primary screen, OD600, strain BY4716, 24 h, basal condition (AID 1173). The settings on record: OD600, 24 h, higher = more signal, called active from +8 up or from −8 down.
Experiment [13] in a line: MM1S myeloma cell viability, profiling panel, resazurin fluorescence, basal, 24 h, PK04 Diversity Set (AID 1174). Note: test concentration not given here. The note with it: higher = more signal, called active from +8 up or from −8 down.
The target of experiment [14] is Dihydroorotate dehydrogenase (quinone), mitochondrial (Plasmodium falciparum (isolate 3D7)) (UniProt Q08210). Kind of experiment: PfDHODH enzyme inhibitors, primary screen, biochemical, C-terminal His tag, absorbance 600 nm (AID 1175).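 Note: recombinant parasite enzyme with a five histidine tag at its C terminus; test concentration not given here.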 The note with it: DCIP absorbance 600 nm, higher = more signal, called active from +8 up or from −8 down.
Chain of Dihydroorotate dehydrogenase (quinone), mitochondrial (Plasmodium falciparum (isolate 3D7)) (Q08210 whole entry, looked up): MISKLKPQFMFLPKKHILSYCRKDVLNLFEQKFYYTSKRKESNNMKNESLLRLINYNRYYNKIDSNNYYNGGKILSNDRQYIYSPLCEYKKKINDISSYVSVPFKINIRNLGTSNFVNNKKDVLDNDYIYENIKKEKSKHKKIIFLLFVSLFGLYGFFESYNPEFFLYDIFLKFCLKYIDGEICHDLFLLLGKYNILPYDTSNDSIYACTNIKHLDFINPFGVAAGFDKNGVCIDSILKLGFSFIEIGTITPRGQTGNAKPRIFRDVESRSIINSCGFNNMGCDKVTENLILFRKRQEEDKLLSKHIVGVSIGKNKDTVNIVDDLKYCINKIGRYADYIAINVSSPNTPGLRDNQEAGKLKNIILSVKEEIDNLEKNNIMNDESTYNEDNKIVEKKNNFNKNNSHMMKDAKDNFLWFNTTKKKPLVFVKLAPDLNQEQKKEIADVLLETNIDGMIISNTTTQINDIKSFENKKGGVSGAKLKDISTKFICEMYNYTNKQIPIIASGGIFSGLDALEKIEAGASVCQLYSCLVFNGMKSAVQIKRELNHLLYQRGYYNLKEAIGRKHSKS
Experiment [15] can be described thus: P. aeruginosa biofilm formation inhibitors, primary screen, strain PAO1, LB-PBS medium, absorbance 600 nm (AID 1176). Note: test concentration not given here. The note with it: P. aeruginosa PAO1 growth/biofilm, A600, 12 h; higher = more signal.
A short description of experiment [16]: S. cerevisiae RM11-1a growth modifiers, primary screen, strain RM11-1a, OD600, basal, 24 h (AID 1177).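 Note: cultures grown under basal conditions with no added stressor; test concentration not given here.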 The settings on record: OD600, 24 h, higher = more signal, called active from +8 up or from −8 down.
The nature of experiment [17]: E. coli acrAB mutant growth effects, primary screen, E. coli filamentation inducers, strain DRC39, OD650, 24 h (AID 1178).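 Note: growth measured as culture turbidity by optical density at 650 nm; test concentration not given here.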 The settings on record: higher = more signal, called active from +8 up or from −8 down.
Experiment [18] can be described thus: E. coli acrAB mutant growth effects, primary screen, E. coli filamentation inducers, strain DRC39, OD650, 48 h (AID 1179).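 Note: screen aims at cell division blockers that make cells filament.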 The note with it: E. coli DRC39 delta-acrAB growth, higher = more signal, called active from +8 up or from −8 down.
Experiment [19] is described as follows: RPMI8226 myeloma cell viability, profiling panel, resazurin fluorescence, basal, 24 h, PK04 Diversity Set (AID 1180).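 Note: RPMI8826 multiple myeloma cell line at 5000 cells per well; test concentration not given here.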 The note with it: higher = more signal.
Experiment [20] has as its target E3 ubiquitin-protein ligase XIAP (Homo sapiens) (UniProt P98170). The experiment in a line: XIAP binders, primary screen, biophysical, small-molecule microarray, fluorescence 635 nm (AID 1181).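 Note: score merges 667 nm emission and signal to noise over triplicate slides.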 The note with it: small-molecule microarray binding, higher = more signal.

SMILES strings stand for the structures. “And” between values parts separate entries of the source, which are not always exact repeats. Equal values may be shown once. The source made the active and inactive calls. Unless noted, the rule behind the calls is not given here.

Chain of E3 ubiquitin-protein ligase XIAP (Homo sapiens) (P98170 whole entry, looked up): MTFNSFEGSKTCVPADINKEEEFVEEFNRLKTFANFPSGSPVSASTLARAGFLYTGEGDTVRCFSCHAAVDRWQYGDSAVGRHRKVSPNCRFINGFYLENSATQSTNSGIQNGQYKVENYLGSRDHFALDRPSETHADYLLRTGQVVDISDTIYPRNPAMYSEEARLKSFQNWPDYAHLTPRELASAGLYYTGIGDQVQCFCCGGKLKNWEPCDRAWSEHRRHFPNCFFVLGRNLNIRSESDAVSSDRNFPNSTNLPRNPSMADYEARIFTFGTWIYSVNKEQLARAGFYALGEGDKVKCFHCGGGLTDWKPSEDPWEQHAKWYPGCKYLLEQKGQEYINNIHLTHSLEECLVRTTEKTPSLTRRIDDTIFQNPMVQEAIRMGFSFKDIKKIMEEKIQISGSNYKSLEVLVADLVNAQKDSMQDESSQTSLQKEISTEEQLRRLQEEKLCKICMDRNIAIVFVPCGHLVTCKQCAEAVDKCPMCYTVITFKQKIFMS

On to `C=CCN(CCCCC)C(=O)C(c1cccs1)N(CCOCCO)C(=O)/C=C\C(=O)O` (stereo not given), for which the z-score was 0.457 and 0.414 in [1]; 0.314 and -0.158 in experiment [2]; 0.341 and 0.976 in experiment [3]; 1.85 and 1.71 in [4]; 0.025 and 0.586 in experiment [5]; 0.69 and -0.139 in experiment [6]. In addition, the z-score in experiment [7] is 1.03 (inactive) and 0.45 (inactive); in experiment [8], 0.0935 and -0.719; in experiment [9], -0.512 and 0.0846; in [10] it was -0.186 (inactive) and -0.954 (inactive); in [11] it was -0.925 and -0.111; in experiment [12] it was -0.397 (inactive) and -0.258 (inactive). For the same molecule, the z-score in experiment [13] was -0.223 (inactive) and 0.149 (inactive); in experiment [15], 0.0126 (inactive) and -0.401 (inactive); in experiment [16], -1.37 (inactive) and -1.48 (inactive); in [17], -0.388 (inactive) and 0.106 (inactive); in experiment [18], 0.526 (inactive) and 0.855 (inactive); in [19], 0.096 and -0.165. For the same molecule, the composite z-score in experiment [14] is -1.15 (inactive) and -1.27 (inactive); in experiment [20], 0.548 and -0.0273.
As to `C[C@@H](ON=C1[C@H]2CCn3c(=O)n(-c4ccccc4)c(=O)n3[C@H]2[C@H](O)[C@@H]2O[C@H]12)c1cn([C@H](CO)Cc2ccccc2)nn1`, the z-score in [1] is 0.158; in experiment [2] it was -0.002; in [3], 0.567; in [4], -0.463; in [5] it was -0.259; in experiment [6], -0.998. For the same molecule, the z-score in experiment [7] was 0.31 (inactive); in [8] it was -0.334; in [9], -0.00977; in experiment [10], -0.847 (inactive); in experiment [11], -1.08; in experiment [12], 0.394 (inactive). Also, the z-score in [13] is -1.42 (inactive); in experiment [15] it was -0.525 (inactive); in [16] it was 0.122 (inactive); in experiment [17], 0.777 (inactive); in [18] it was 1.12 (inactive); in experiment [19] it was -1.65. Further, the composite z-score was -0.469 (inactive) in experiment [14] and -0.0208 in experiment [20].
On to `C=CCN(CCCC)C(=O)C1N(c2c(Cl)cccc2CO)C(=O)C2C(C(=O)O)C3C=CC21O3` (stereo not given), for which the z-score is -0.313 and -0.498 in [1]; 1.21 and 1.63 in experiment [2]; -1.25 and -0.852 in experiment [3]; 0.96 and 0.468 in [4]; -0.497 and -0.251 in [5]; -1.04 and -0.518 in experiment [6]. The z-score was -0.291 (inactive) and 0.159 (inactive) in [7]; 0.0487 and -0.0566 in experiment [8]; 0.488 and 0.599 in experiment [9]; -0.822 (inactive) and -0.0069 (inactive) in [10]; -0.757 and -0.248 in experiment [11]; 0.187 (inactive) and -0.602 (inactive) in experiment [12]. Moreover, the z-score in [13] was -1.9 (inactive) and -0.645 (inactive); in [15], -0.261 (inactive) and 0.497 (inactive); in experiment [16], 0.561 (inactive) and 0.143 (inactive); in [17], -0.964 (inactive) and 0.22 (inactive); in experiment [18] it was -0.881 (inactive) and -0.0006 (inactive); in experiment [19], -0.813 and -0.285. For the same molecule, the composite z-score in [14] is 0.82 (inactive) and -0.536 (inactive); in experiment [20], -0.0599 and 0.425.
For the molecule `CC[C@@H]1C(Sc2ccccc2)C(C(=O)O)[C@H](c2ccc(C)cc2)N1S(=O)(=O)c1ccc(C)cc1` (stereo not given in full), the z-score was 0.0996 and 0.624 in experiment [1]; -0.505 and 0.311 in [2]; 0.364 and 0.126 in experiment [3]; 0.702 and 1.11 in experiment [4]; -0.528 and -0.148 in [5]; -0.446 and 0.366 in experiment [6]. For the same molecule, the z-score in experiment [7] is 0.164 (inactive) and 0.619 (inactive); in experiment [8], 0.296 and -0.369; in experiment [9], -0.152 and -0.291; in [10] it was -0.631 (inactive) and -1.02 (inactive); in [11], -0.706 and -0.917; in experiment [12], -0.28 (inactive) and -1.3 (inactive). Moreover, the z-score was -0.567 (inactive) and 0.0522 (inactive) in experiment [13]; 0.133 (inactive) and 0.257 (inactive) in experiment [15]; -0.112 (inactive) and -1.09 (inactive) in [16]; -0.604 (inactive) and -0.627 (inactive) in [17]; -0.106 (inactive) and 0.575 (inactive) in [18]; -1.17 and -0.637 in experiment [19]. Further, the composite z-score in experiment [14] is 0.0392 (inactive) and -0.581 (inactive); in experiment [20], 0.287 and 0.382.
Consider `C=CCN(C(=O)C1N(CCCCCCO)C(=O)C2C(C(=O)O)C3C=CC21O3)c1ccc(OC)cc1` (stereo not given), for which the z-score in experiment [1] was 1.37 and 0.282; in experiment [2], 0.743 and -0.0063; in experiment [3] it was -0.46 and 0.428; in experiment [4] it was 0.315 and -1.1; in experiment [5], 0.432 and 0.269; in [6], 0.113 and -0.546. Also, the z-score in experiment [7] was 0.74 (inactive) and 0.861 (inactive); in [8], -0.875 and -0.0778; in experiment [9], 1.02 and 1.2; in [10], 1.09 (inactive) and 0.416 (inactive); in experiment [11], 0.831 and 0.525; in experiment [12], -2.35 (inactive) and -2.45 (inactive). Moreover, the z-score in experiment [13] is 1.04 (inactive) and -0.294 (inactive); in [15], -0.401 (inactive); in experiment [16], -1.53 (inactive) and -0.292 (inactive); in [17], 1.15 (inactive) and 0.43 (inactive); in experiment [18] it was 1.16 (inactive) and 0.716 (inactive); in [19], 1.37 and 0.372. Further, the composite z-score is -1.78 (inactive) and -2.48 (inactive) in experiment [14]; -0.0492 and 0.0972 in experiment [20].
